In publication PMC4552634, “A New Set of Chemical Starting Points with Plasmodium falciparum Transmission-Blocking Potential for Antimalarial Drug Discovery” (PLoS ONE, 2015):
The campaign covered roughly 13,000 compounds. About 3,200 (25%) showed an effect of 50% or more. The list shows a part of the results.

These compounds were tested on P. falciparum stage V gametocytes. Settings: 48 h, 5 µM; inhibitor.
Set-up: BacTiter-Glo ATP luminescence viability of purified stage V gametocytes in 384-well plates, per cent inhibition versus DMSO
`Nc1ccc(Oc2ccc(Cc3cnc(N)nc3N)cc2)cc1` [TCMDC-137904] was tested, and the “% Inhibition” value was -3.731%.
With `Oc1ccc(-c2nc3c(N4CCN(Cc5ccccc5)CC4)cccc3n2C2CCNCC2)cc1` [TCMDC-132125] the “% Inhibition” value was 4.567%.
In the case of `COc1cc(O)c2c(=O)c(OC)c(-c3cccc(Cl)c3OC3O[C@H](CO)[C@@H](O)[C@H](O)[C@H]3O)oc2c1OC` (stereo partly shown) [TCMDC-131699], the “% Inhibition” value is reported as 3.846%.
For `COc1cc(Cc2cnc(N)nc2N)ccc1OCc1ccc(NC(C)=O)cc1` [TCMDC-138675], the “% Inhibition” value was 89.66%.
For `CCc1ccc(C(=O)Nc2cccc(CN3CCCN(Cc4ccc(O)cc4)CC3)c2)cc1` [TCMDC-141884], the “% Inhibition” value was 21.35%.
For `Cc1nc(C)n(CC(=O)Nc2cccc(-c3cccc(-c4nc5ccc(C(F)(F)F)cc5[nH]4)c3)c2)n1` [TCMDC-137134], the “% Inhibition” value was -7.323%.
In the case of `N#Cc1ccc(CN2CCC(Oc3ccc(NC(=O)c4ccccc4)cc3Cl)CC2)cc1` [TCMDC-133958], the “% Inhibition” value is reported as 11.07%.
For `COc1ccc2nccc([C@@H](O)CN3CCC(NCCOc4cc(C(F)(F)F)ccc4F)CC3)c2c1` [TCMDC-140658], the “% Inhibition” value was 14.45%.
In the case of `Cc1cccc2nc(-c3ccc(-c4cccc(CN5CCCC(O)C5)c4)s3)[nH]c12.O=C(O)C(F)(F)F` (stereo not shown) [TCMDC-133834], the “% Inhibition” value is reported as -3.04%.
With `CON=C1CCC(Cn2ccnc2)(c2ccc(Cl)cc2Cl)CC1` (stereo not shown) [TCMDC-132070] the “% Inhibition” value was -6.365%.
For `COc1c(CN2CCCC2)cccc1-c1cc2c(-c3ccc(C(=O)O)c(C(C)C)c3)ccnc2[nH]1` [TCMDC-135050], the “% Inhibition” value was 69.12%.
In the case of `CCCN(Cc1nnc(-c2cccs2)o1)C(=O)CSc1nnnn1-c1cc(C)cc(C)c1` [TCMDC-125265], the “% Inhibition” value is reported as 15.05%.
`O=C(NCCCNc1ccc2ccccc2n1)c1cc2c(Cl)cc(Cl)cc2[nH]1` [TCMDC-140378] was tested, and the “% Inhibition” value was 3.853%.
For `CC[C@H]1CN2CC[C@H]1C[C@H]2[C@H](O)c1cc(-c2ccccc2F)nc2ccc(OC)cc12` [TCMDC-141193], the “% Inhibition” value was 19.12%.
In the case of `CCCN1CCN(CCNC(=O)c2cccc(Nc3nccc(Nc4ccc(Oc5ccccc5)cc4)n3)c2)CC1` [TCMDC-138606], the “% Inhibition” value is reported as -54.96%.
In the case of `CNc1cc(-c2ccc3ccnc(N)c3c2)nc(N)n1.O=CO` [TCMDC-136539], the “% Inhibition” value is reported as 29.83%.
With `CN(C)C=Nc1ccc(OCCCCCCOc2ccc(N=CN(C)C)cc2)cc1` [TCMDC-137575] the “% Inhibition” value was -11.04%.
With `CCCCCn1c(Sc2ccc(C#N)c([N+](=O)[O-])c2)nnc1-c1ccc(OC)cc1` [TCMDC-135603] the “% Inhibition” value was 31.95%.
For `Cc1ccc(F)c(OCC2CCCN(c3ccc(C(=O)NC4CC4)cn3)C2)c1` (stereo not shown) [TCMDC-134035], the “% Inhibition” value was 18.85%.
In the case of `COc1ccc(-c2csc(NC(=O)CCC(=O)O)n2)cc1OC` [TCMDC-124274], the “% Inhibition” value is reported as -7.165%.
For `Cc1nc2c(=O)sc3ccccc3c2n1Cc1ccccc1` [TCMDC-125754], the “% Inhibition” value was -11.8%.
With `O=C(c1cc(C(=O)Nc2ccc(F)cc2)c(=O)n(-c2ccc(F)cc2)c1)c1cc(Cl)ccc1O` [TCMDC-123626] the “% Inhibition” value was 8.881%.
With `COc1ccc2ncc(F)c([C@H](O)CN3CCC(NCc4cc5c(cn4)OCCO5)CC3)c2c1` [TCMDC-135296] the “% Inhibition” value was -10.65%.
In the case of `CC(CNC(=O)C(c1cc2ccccc2o1)N1CCN(C(c2ccccc2)c2ccccc2)CC1)c1ccccc1` (stereo not drawn) [TCMDC-141010], the “% Inhibition” value is reported as 11.08%.
In the case of `O=C(NCC1CCC(C(=O)NCCc2ccc(Cl)c(Cl)c2)CC1)c1ccc(O)c(-c2ccc(Cl)c(Cl)c2)c1` (stereo not shown) [TCMDC-140893], the “% Inhibition” value is reported as 30.85%.
For `Cc1cccc2nc(-c3ccc(-c4ccc(NC(=O)C(C)CN5CCN(C)CC5)cc4)s3)[nH]c12` (stereo not drawn) [TCMDC-137154], the “% Inhibition” value was -22.77%.
In the case of `c1ccc(CCNCc2ccc(-c3ccc(CNCc4ccc5c(c4)OCO5)cc3)nc2)cc1` [TCMDC-141648], the “% Inhibition” value is reported as 21%.
With `Fc1ccc2nc(-c3ccc(-c4cccc(CN5CCCCC5)c4)cc3)[nH]c2c1` [TCMDC-133896] the “% Inhibition” value was -18.48%.
In the case of `Cc1c(-c2ccc(C(=O)NC3CC(C)(C)NC(C)(C)C3)cc2)[nH]c2cc(Cl)c(Cl)cc12` [TCMDC-140975], the “% Inhibition” value is reported as 52.66%.
In the case of `COc1ccc2nccc([C@@H](O)CN3CCC(NC(=O)c4ccc(-c5ccccc5)s4)CC3)c2c1` [TCMDC-141106], the “% Inhibition” value is reported as 10.46%.
In the case of `O=C(c1ccc([N+](=O)[O-])o1)N1CCC(Cc2ccc(C(F)(F)F)cc2)CC1` [TCMDC-124805], the “% Inhibition” value is reported as 110.5%.
In the case of `O=C(Cc1c[nH]cn1)Nc1ccc(-c2ccc(-c3nc4ccccc4[nH]3)s2)cc1` [TCMDC-136939], the “% Inhibition” value is reported as -25.08%.
In the case of `CS(=O)(=O)c1ccc(-c2cncc(Cl)n2)cc1` [TCMDC-135191], the “% Inhibition” value is reported as 20.05%.
For `Fc1ccc2nc(-c3ccc(-c4cccc(CN5CCN(c6ccncc6)CC5)c4)cc3)[nH]c2c1` [TCMDC-133822], the “% Inhibition” value was -6.554%.
`Cc1ccc(Cn2ncc(NC3CCNCC3)c(Cl)c2=O)cc1NC(=O)Nc1ccc(-c2ccccc2)cc1` [TCMDC-141929] was tested, and the “% Inhibition” value was 95.66%.
`CN1CCN(CCCN(Cc2ccc(-c3cccc(CNCc4ccc5c(c4)OCO5)c3)cc2)C(=O)NCCc2ccccc2)CC1` [TCMDC-140947] was tested, and the “% Inhibition” value was 67.47%.
`O=C(Nc1cccc(-c2ccc(-c3nc4ccc(C(F)(F)F)cc4[nH]3)cc2)c1)c1cnc[nH]1` [TCMDC-136938] was tested, and the “% Inhibition” value was -50.65%.
For `CN(Cc1ccc(-c2ccc(C(F)(F)F)cc2)cc1)C(=O)Cn1c(CCc2cccc(F)c2F)nc(=O)c2ccc(N3CCN(CCN4CCCCC4)CC3)nc21` [TCMDC-136511], the “% Inhibition” value was 109.8%.
`Oc1ccccc1CN(CCCN(Cc1ccccn1)Cc1ccccc1O)Cc1ccccn1` [TCMDC-138469] was tested, and the “% Inhibition” value was 77.52%.
`O=C(CNC(=O)c1ccc(O)cc1)Nc1ccc(-c2cccc(-c3nc4ccc(C(F)(F)F)cc4[nH]3)c2)cc1` [TCMDC-136817] was tested, and the “% Inhibition” value was -15.92%.
With `COc1ccc(C2CC(c3ccccc3)=NN2C(=O)c2ccc(Br)o2)cc1` (stereo not shown) [TCMDC-123705] the “% Inhibition” value was -10.79%.
`Cc1ccccc1NC(=O)NC1CCN(CCCCCNC(=O)/C=C/c2ccc(Cl)c(Cl)c2)CC1` [TCMDC-135701] was tested, and the “% Inhibition” value was -65.25%.
In the case of `CC(Cc1ccc(Oc2ccc(Cl)cc2)cc1)NCC(O)c1cccc(Cl)c1` (stereo not shown) [TCMDC-131511], the “% Inhibition” value is reported as 4.056%.
With `Cc1cc(O)c(CN(C)Cc2ccc3c(c2)OCO3)cc1C(C)C` [TCMDC-124881] the “% Inhibition” value was 27%.
With `OCCC1CCN(Cc2ccc(-c3ccc(-c4nc5ccccc5[nH]4)cc3)cc2)CC1` [TCMDC-133905] the “% Inhibition” value was -1.76%.
`CCN(CC)S(=O)(=O)c1ccc(C=CC(=O)Nc2cc(Cl)ccc2N2CCOCC2)cc1` [TCMDC-125117] was tested, and the “% Inhibition” value was 28.22%.
With `Cc1cc(=O)c(-c2ccc(OCc3ccc(OC(F)(F)F)cc3)cc2)c(C)[nH]1` [TCMDC-132123] the “% Inhibition” value was 25.03%.
`c1ccc2c(NCCc3c[nH]cn3)c3ccccc3nc2c1` [TCMDC-124424] was tested, and the “% Inhibition” value was 5.484%.
`COc1ccc2ncc(F)c(CCN3CC[C@@H](CNCc4nc5c(cc4C)SCC(=O)N5)C3)c2n1` [TCMDC-136056] was tested, and the “% Inhibition” value was 97.91%.
In the case of `COc1cc(C)nc2ccc(NC(=O)Nc3ccccc3[N+](=O)[O-])cc12` [TCMDC-139396], the “% Inhibition” value is reported as 3.442%.
`C=C(C)C1CC=C(CN2CCC(N3CCc4cc(NC(=O)c5cc(C)on5)ccc43)C2)CC1` (stereo not shown) [TCMDC-135089] was tested, and the “% Inhibition” value was 10.83%.
With `Cc1c(Cn2ncc(N3CC(C)NC(C)C3)c(Cl)c2=O)cccc1NC(=O)Nc1ccc(-c2ccccc2)cc1` (stereo not shown) [TCMDC-141936] the “% Inhibition” value was -6.259%.
With `Cc1ccc2nc(C)cc(Nc3ccccc3O)c2c1` [TCMDC-123660] the “% Inhibition” value was -31.17%.
In the case of `Cc1ccc(Cn2nc(Cl)c(N3CCCNCC3)cc2=O)cc1NC(=O)Nc1ccc(-c2ccccc2)cc1` [TCMDC-141697], the “% Inhibition” value is reported as 91.1%.
With `O=C(O)C(F)(F)F.c1ccc(-c2ccc(CNCc3ccc(-c4cccc(-c5nc6ccccc6[nH]5)c4)cc3)s2)nc1` [TCMDC-132571] the “% Inhibition” value was 17.42%.
`O=C(Nc1ccc([N+](=O)[O-])cc1Cl)c1cc(Br)cc(Cc2ccccc2)c1O` [TCMDC-124004] was tested, and the “% Inhibition” value was 12.42%.
In the case of `NC(N)=Nc1ccc(OCCCCCOc2ccc(N=C(N)N)c(Cl)c2)cc1Cl` [TCMDC-137577], the “% Inhibition” value is reported as 34.57%.
`NCC1CCCN1Cc1cccc(-c2ccc(-c3nc4ccc(C(F)(F)F)cc4[nH]3)cc2)c1` (stereo not shown) [TCMDC-132996] was tested, and the “% Inhibition” value was 21.42%.
`CN1CCN(Cc2cccc(-c3ccc4c(Nc5ccc(F)cc5Cl)ccnc4c3)c2)CC1` [TCMDC-138417] was tested, and the “% Inhibition” value was 75.62%.
With `CN(C)CCOc1cc(O)c2c(c1)OC(C)(C)C=C2c1cccs1` [TCMDC-131331] the “% Inhibition” value was -14.82%.
In the case of `Cc1nc(N=C(N)N)nc2cc3c(cc12)CCC3` [TCMDC-141187], the “% Inhibition” value is reported as 84.12%.
In the case of `Cl.Nc1nc(Nc2cccc(O)c2)nc2ccccc12` [TCMDC-124459], the “% Inhibition” value is reported as 5.684%.
`CNc1ccc(CNCc2cccc(-c3ccc(-c4nc5cccc(C)c5[nH]4)s3)c2)cc1.O=C(O)C(F)(F)F` [TCMDC-132983] was tested, and the “% Inhibition” value was 78.71%.
For `CN(C)c1cccc(CN2CC=C(c3c[nH]c4ccc(Cl)cc34)CC2)c1` [TCMDC-138946], the “% Inhibition” value was 8.82%.
`Cc1ccc(C2(CN3CCC(NC(=O)c4[nH]ncc4Cl)CC3)CCCCC2)cc1` [TCMDC-124838] was tested, and the “% Inhibition” value was 29.65%.
With `CC[C@H](C)CNC(=O)c1cccc(-c2cccc(CN3CCC(N4CCCC4)CC3)c2)n1` [TCMDC-134224] the “% Inhibition” value was 16.22%.
With `COc1ccc2nc3cc(Cl)ccc3c(NCCCCN3CCNCC3)c2c1` [TCMDC-137578] the “% Inhibition” value was 99.69%.
In the case of `CN(CCS(C)(=O)=O)Cc1ccc(-c2ccc3ncnc(Nc4ccc(OCc5cccc(F)c5)c(Cl)c4)c3c2)o1` [TCMDC-138629], the “% Inhibition” value is reported as -22.68%.
`COc1ccccc1N(C)CCNc1cc(C)nc(Nc2ccccc2)n1` [TCMDC-133455] was tested, and the “% Inhibition” value was -20.01%.
In the case of `COc1ccc2ncc(F)c(CCN3CCC[C@H](CNCc4ccc5c(n4)NC(=O)CS5)C3)c2n1` [TCMDC-136318], the “% Inhibition” value is reported as 98.5%.
